# Results as given in ChEMBL document CHEMBL1201862, “PubChem BioAssay data set” (2004).
# In all, about 400,000 compounds went through this assay and about 2,100 (0.53%) were called active. About 14% were inconclusive and are not listed. The rule behind the calls is not given here. This excerpt belongs to a sample that is enriched for actives.
# Target: Ataxin-2 (Homo sapiens) (UniProt Q99700)
# Assay: qHTS for Inhibitors of ATXN expression.
# Assay type: functional
# Ataxin-2 (Homo sapiens), sequence (Q99700 whole entry): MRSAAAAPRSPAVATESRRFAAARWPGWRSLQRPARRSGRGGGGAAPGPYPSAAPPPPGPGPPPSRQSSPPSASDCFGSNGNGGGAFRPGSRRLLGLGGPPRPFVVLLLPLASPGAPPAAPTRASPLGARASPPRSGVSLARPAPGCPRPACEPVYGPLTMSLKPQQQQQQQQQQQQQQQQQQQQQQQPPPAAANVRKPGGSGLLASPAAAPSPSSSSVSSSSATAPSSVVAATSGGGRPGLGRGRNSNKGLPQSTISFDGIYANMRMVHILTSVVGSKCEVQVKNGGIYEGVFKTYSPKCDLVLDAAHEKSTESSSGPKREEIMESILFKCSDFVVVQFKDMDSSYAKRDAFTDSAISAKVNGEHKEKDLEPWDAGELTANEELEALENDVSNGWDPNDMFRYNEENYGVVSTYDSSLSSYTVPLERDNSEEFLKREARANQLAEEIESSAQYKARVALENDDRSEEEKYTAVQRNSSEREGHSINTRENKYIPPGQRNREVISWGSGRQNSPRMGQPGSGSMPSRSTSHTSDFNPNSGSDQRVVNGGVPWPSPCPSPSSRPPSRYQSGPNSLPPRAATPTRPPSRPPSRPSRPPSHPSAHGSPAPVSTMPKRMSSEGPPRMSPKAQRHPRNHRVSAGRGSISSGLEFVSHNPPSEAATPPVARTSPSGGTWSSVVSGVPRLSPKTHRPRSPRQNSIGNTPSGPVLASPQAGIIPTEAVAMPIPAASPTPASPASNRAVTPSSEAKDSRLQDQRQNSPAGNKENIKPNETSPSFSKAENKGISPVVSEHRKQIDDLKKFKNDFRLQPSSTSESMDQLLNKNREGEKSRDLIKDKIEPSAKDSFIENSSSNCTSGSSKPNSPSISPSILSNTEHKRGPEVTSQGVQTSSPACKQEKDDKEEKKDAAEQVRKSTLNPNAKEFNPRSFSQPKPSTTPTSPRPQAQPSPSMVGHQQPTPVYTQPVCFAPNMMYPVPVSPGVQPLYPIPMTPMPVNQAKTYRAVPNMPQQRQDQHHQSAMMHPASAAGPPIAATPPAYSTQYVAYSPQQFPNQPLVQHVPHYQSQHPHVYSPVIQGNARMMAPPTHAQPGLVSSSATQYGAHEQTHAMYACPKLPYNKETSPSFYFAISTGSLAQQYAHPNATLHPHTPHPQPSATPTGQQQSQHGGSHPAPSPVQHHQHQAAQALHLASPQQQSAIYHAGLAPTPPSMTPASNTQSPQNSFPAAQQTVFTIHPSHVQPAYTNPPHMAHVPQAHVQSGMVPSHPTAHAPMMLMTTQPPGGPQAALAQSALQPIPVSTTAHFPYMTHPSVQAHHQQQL
row,Compound,Potency
1,Cc1cc(NC(=O)CCN2CCC(C)CC2)ccc1Br,inactive
2,C/C(Cl)=C\Cn1c(O)c(/N=N/C(=N)S)c2ccccc21,29.9 µM (active)
3,N=c1oc2ccccc2cc1-c1nc(-c2ccccc2)cs1,inactive
4,Cc1nc(Nc2cccc(Cl)c2)c2oc3ccccc3c2n1,inactive
5,Cc1ccc(S(=O)(=O)C(C#N)c2nc3ccccc3nc2N2CC(C)OC(C)C2)cc1C (centres undefined),inactive
6,CN1CCC[C@H]1CCNc1ccc2c(=O)c3ccccc3n(C)c2c1,inactive
7,CC1=C(C(=O)N(C(C)C)C(C)C)CC(CC(=O)NC(c2ccccc2)c2ccccc2)C(=O)N1CCC1=CCCCC1 (centres undefined),39.8 µM (active)
8,c1ccc(N=NC2=NN(c3ccccc3)CS2)cc1,7.08 µM (active)
9,CN(C)CCNC(=O)C1CCN(Cc2cc3ccccc3n2Cc2ccccc2)CC1,28.2 µM (active)
10,Cc1cc(C)n2c(=O)c3ccc(Cl)cc3nc2c1C#N,inactive
11,O=c1oc2c3c4c(cc2c2c1CCC2)OCCN4CCC3,inactive
12,CSc1ccccc1NC(=O)c1cc(-c2cccnc2)nc2ccc(Br)cc12,42.3 µM (active)
13,N#Cc1cc2cc3ccccc3nc2n2c(=O)c3ccccc3nc12,inactive
14,COc1ccc(C2OC3=Nc4cc(C)c(C)cc4NC3=C2O)cc1 (centres undefined),inactive
15,Nc1ccc2[nH]c(-c3ccc(Cl)cc3)nc2c1,31.6 µM (active)
16,C[C@H]1CN([C@@H](C)CO)C(=O)Cc2cc(NC(=O)CCC(F)(F)F)ccc2O[C@H]1CN(C)Cc1ccc(C(F)(F)F)cc1,39.8 µM (active)
17,Cn1cc(/C=N\O)nc2c(=O)n(-c3ccccc3)c(=O)nc1-2,inactive
18,N#C/C(=C(/O)COC(=O)COc1ccc(Cl)cc1)c1nc2ccccc2[nH]1,39.8 µM (active)
19,Nc1ccc2c(C(F)(F)F)cc(=O)oc2c1,inactive
20,CC(Sc1nc[nH]n1)C(=O)Nc1cc(C(F)(F)F)ccc1Cl (centres undefined),inactive
21,CS(=O)(=O)c1sc2nc(-c3ccccc3)cc(-c3ccccc3)c2c1N,inactive
22,COc1cc2ccc(=O)oc2c(O)c1O,inactive
23,CCC(CC)COC(=O)C1=C(C)NC(=O)NC1c1ccc([N+](=O)[O-])cc1 (centres undefined),inactive
24,COc1ccc(OC)c(NC(=O)CCN2CCN(C/C=C/c3ccccc3)CC2)c1,inactive
25,Cc1nc(C)c(C(=O)OCC(=O)Nc2ccccc2)s1,inactive

row,Compound,Potency
1,Cc1c(-c2ccccc2)c(=O)oc2c(CN3CCOCC3)c(O)ccc12,inactive
2,O=c1c(Cl)c(Cl)cnn1Cc1nnc(-c2ccccc2Br)o1,39.8 µM (active)
3,COc1cccc(/C=N/n2c(SC)nnc2-c2ccccc2)c1O,inactive
4,COc1cccc2c1C(=O)c1c(O)c3c(c(O)c1C2=O)C[C@@](O)(C(=O)CO)C[C@@H]3O[C@H]1C[C@H](N)[C@@H](O)[C@H](C)O1,8.91 µM (active)
5,Cc1cc(-c2onc3ccc(Cl)cc23)ccc1O,inactive
6,O=C(Cc1ccccc1)Nc1cc([N+](=O)[O-])ccc1N1CCOCC1,inactive
7,CCCc1ccc(C2Sc3ccccc3NC3=C2C(=O)c2ccccc23)cc1 (centres undefined),31.6 µM (active)
8,Cc1c(O)ccc2c(CN(C)Cc3ccccc3)cc(=O)oc12,inactive
9,CCCOC(=O)c1ccc(Oc2coc3c(CN(CC)CC)c(O)ccc3c2=O)cc1,inactive
10,CCCCNC(=O)C1(NC(=O)Nc2ccccc2)CCCCC1,inactive
11,CS(=O)(=O)c1ccc([S+]([O-])CC(=O)OCc2ccccc2)c([N+](=O)[O-])c1 (centres undefined),26.7 µM (active)
12,c1ccc2c(-c3ccc(OCCN4CCCCC4)cc3)c(-c3ccsc3)sc2c1,39.8 µM (active)
13,Cc1cc(C)c2sc(N(CCCN(C)C)C(=O)c3ccc(S(=O)(=O)N(C)Cc4ccccc4)cc3)nc2c1,39.8 µM (active)
14,COc1cc(NC(=O)c2oc3ccccc3c2C)ccc1NC(=O)c1ccco1,inactive
15,Cc1ccc(C(=O)Sc2cccccc2=O)cc1,2.51 µM (active)
16,Brc1cccc(CSc2nnc(-c3ccncc3)o2)c1,inactive
17,CC(C)c1ccc(CN2CCN(C(=O)CCl)CC2)cc1,15.8 µM (active)
18,COc1ccc(-c2c(C#N)c(N)nc3c2CCC3)cc1,inactive
19,COc1ccc(-c2nc3ncccn3c2Nc2ccccc2)cc1,inactive
20,COc1ccc(-c2c(C)c3ccc(O)cc3oc2=O)cc1OC,inactive
21,O=C(Cc1ccc(NC2=NC3CS(=O)(=O)CC3S2)cc1)N1CCN(c2ccc(F)cc2)CC1 (centres undefined),inactive
22,COc1cccc(/C=C/c2nc(C#N)c(NC3CCCCC3)o2)c1,inactive
23,COc1cc(OC)c(OC)cc1C=Cc1ccc2ccccc2n1,inactive
24,CC1=CC2=NC(=O)/C(=C/c3coc4ccc(Cl)cc4c3=O)C(=N)N2O1,inactive
